Drawing on PubChem BioAssay AID590 (National Center for Advancing Translational Sciences (NCATS), 2007), this text covers max dye-equivalent concentration for 53 compounds.

Out of some 59,000 compounds screened, about 6,500 (11%) were called active. Not shown: some 15% with an inconclusive outcome. No stated cut-off is given here; in the data, active means max dye-equivalent concentration above about 10 nM; inconclusive means mostly about 1.1 nM to 9.6 nM; inactive means weaker than that. What follows is part of a selection rich in actives, with near analogues and random picks from the rest.

The experiment is described as follows: qHTS Assay for Spectroscopic Profiling in A350 Spectral Region. The following applies: Compound autofluorescence, 340/450 nm, Alexa 350 dye-equivalents; active compounds read high. On the technique in general: In qHTS, concentration-response curves come from the screen itself.
As to `Cc1ccsc1C(C(=O)NC1CCCCC1)N(C(=O)Cc1cccs1)C1CC1` (stereo not drawn), the max dye-equivalent concentration result was “inactive”. The entry for `COc1ccccc1CNc1cc(-c2ccccc2CN(C)C)ncn1` is “inactive”; for `N#CC1=C(N)Oc2n[nH]c(CSc3ccccc3)c2C12C(=O)Nc1ccccc12` (stereo not drawn) it is “inactive”. The entry for `CC(=O)c1cc(-c2ccccc2)[nH]c1N1CCCC1` is “inactive”.

Consider `COc1cccc(N2C(=O)CC(N3CCN(S(=O)(=O)c4ccccc4)CC3)C2=O)c1` (stereo not drawn), for which the max dye-equivalent concentration result is “inactive”. As for `CC[C@]1(O)C[C@@H]2CN(CCc3c([nH]c4ccccc34)[C@@](C(=O)OC)(c3cc4c(cc3OC)N(C)[C@H]3[C@@](O)(C(=O)OC)[C@H](OC(C)=O)[C@]5(CC)C=CCN6CC[C@]43[C@@H]65)C2)C1`, the figure is 54 nM (active).

For `COc1cccc(Cn2c(=O)c(C)nc3cnc(Oc4ccccc4)nc32)c1`, the max dye-equivalent concentration entry is “inactive”.

Turning to `Cc1cc(NC(=O)CCC(=O)N(c2cccc(F)c2)C(C(=O)NC2CCCC2)c2ccncc2)no1` (stereo not drawn), the max dye-equivalent concentration entry is “inactive”. The figure for `O=C(CSC1=Nc2ccccc2C2=NC(c3ccccc3)C(=O)N12)NCC1CCCO1` (stereo not drawn) is 590 nM (active); for `COc1ccc(-c2cc(C(F)(F)F)nc(SCCC(=O)NCc3ccco3)n2)cc1` it is “inactive”; for `COC(=O)c1ccccc1NC(=O)C1CCN(S(=O)(=O)c2cc(OC)ccc2OC)CC1` it is “inactive”. As for `CCOC(=O)c1cc(C)sc1NC(=O)C1CCC1`, the entry is “inactive”; as for `OCCCNC(c1ccccc1)c1ccc(O)cc1` (stereo not drawn), “inactive”; as for `O=C(CC1OC(=O)c2ccccc21)NC1CCCCC1` (stereo not drawn), “inactive”.

In the case of `Cc1ccsc1C(=O)OCC(=O)c1cc(C)n(CC2CCCO2)c1C` (stereo not drawn), the max dye-equivalent concentration entry is “inactive”. Consider `COc1ccccc1N1CCN(C(=O)c2cc(-c3ccc(Cl)c(Cl)c3)on2)CC1`, for which the max dye-equivalent concentration result is “inactive”. Take `O=C(c1cnccn1)N1CCC[C@@]2(CCN(Cc3ccncc3)C2)C1`: the max dye-equivalent concentration entry is “inactive”. Take `Cc1ccc(NC(=O)C2CC(c3ccc(F)cc3)=NO2)cc1` (stereo not drawn): the max dye-equivalent concentration entry was “inactive”. The entry for `CC(=O)Nc1ccc(S(=O)(=O)Nc2cccc(NC(=O)C(C)(C)C)c2)cc1` is “inactive”.

For `N=c1c2c3c(sc2ncn1N)CCCCC3`, the max dye-equivalent concentration result is “inactive”. The figure for `Cc1cccn2c(=O)c3cc(C(=O)NCc4ccccn4)n(C)c3nc12` is 170 nM (active). As for `COC(=O)Cn1cc(C(=O)c2cccs2)c2ccccc21`, the max dye-equivalent concentration result is “inactive”.

Take `CC(=O)N1CCC2(CCCN(Cc3ccccc3)C2)CC1`: the max dye-equivalent concentration entry was “inactive”. As for `CCOC(=O)c1sc(NC(=O)CSc2nnc(-c3ccco3)o2)c(C(=O)OCC)c1C`, the entry is “inactive”; as for `CC1(C)CC(CCC(=O)Nc2ccccc2Cl)C(=O)O1` (stereo not drawn), “inactive”. As for `CCCCCN(C(=O)NC(=O)Nc1ccccc1OC)S(C)(=O)=O`, the entry is “inactive”; as for `Cc1ccc(OCC(=O)Nc2ccc(-c3nc4ncccc4o3)cc2)cc1`, 25 nM (active); as for `COc1ccccc1-n1cnc2cc(C(=O)NCC3CCCO3)ccc21` (stereo not drawn), “inactive”. Take `CCN1CCc2c(C#N)c(NCc3ccccc3)nc(NCCO)c2C1`: the max dye-equivalent concentration was 500 nM (active). `CCOC(=O)c1c(C)[nH]c(C)c1C(=O)CSc1nc(N)cc(N)n1`: the max dye-equivalent concentration entry is “inactive”. As for `COc1ccc(-n2c(SCC(=O)Nc3ccc4c(c3)OCO4)nnc2C(C)N2CCCCC2)cc1` (stereo not drawn), the entry is “inactive”. The entry for `O=C1Nc2ccccc2C12Nc1ccccc1S2` (stereo not drawn) is “inactive”. Regarding `CCOc1ccc2c(c1)cc(CN(C(=O)CC)C1CCCCC1)c1nnnn12`, the max dye-equivalent concentration result is “inactive”. The entry for `Cc1noc(C)c1-c1nccc(N2CCOCC2)n1` is “inactive”. On to `CC(C)CCNC(=O)C1CCCN(S(=O)(=O)c2ccc(F)cc2)C1` (stereo not drawn), for which the max dye-equivalent concentration entry is “inactive”.

Turning to `COc1ccccc1Cc1nc(-c2ccc(C)cc2)no1`, the max dye-equivalent concentration is 17 nM (active). For the compound `Clc1ccccc1-c1cc(NCCN2CCOCC2)ncn1`, the max dye-equivalent concentration result is “inactive”. As for `CC(C)OC(=O)c1cc(NC(=O)C2C3CCC(O3)C2C(=O)O)cc(C(=O)OC(C)C)c1` (stereo not drawn), the figure is 13 nM (active); as for `C=CCn1c(SCc2cc(C(=O)OC)c(C)o2)nnc1-c1ccncc1`, “inactive”; as for `CSc1cccc(NC(=O)C2CCCN2S(=O)(=O)c2ccc3c(c2)CCC(=O)N3)c1` (stereo not drawn), “inactive”.

Turning to `CCNc1ncc2nc(CCc3ccccc3)c(=O)n(-c3ccc(OC)cc3)c2n1`, the max dye-equivalent concentration was 15 nM (active). For the compound `Cn1c(=O)cc(SCC(=O)N2CCCC2)c2cc(Cl)ccc21`, the max dye-equivalent concentration is 12 nM (active).

Turning to `Cc1nc2cnc(N3CCNCC3)nc2n(CCc2ccccc2)c1=O`, the max dye-equivalent concentration is 60 nM (active). Turning to `Cc1cc(=O)n2c3c(cccc13)CCC2`, the max dye-equivalent concentration result was “inactive”. For the compound `COc1ccc(C(=O)N2CCC[C@@]3(CCN(C(=O)NC(C)C)C3)C2)cc1`, the max dye-equivalent concentration entry was “inactive”. The entry for `CC(C)c1ccc(-c2nn[nH]n2)cc1` is “inactive”; for `CCOC(=O)CNC(=O)CSc1nnc(COc2ccc(Cl)cc2)n1CC` it is “inactive”; for `CC(=O)N1CSCC1C(=O)O` (stereo not drawn) it is “inactive”. For the compound `Fc1ccc2[nH]c3c(N4CCSCC4)ncnc3c2c1`, the max dye-equivalent concentration is 13 nM (active).

In the case of `CCCCn1c(=S)[nH]c2ncccc2c1=O`, the max dye-equivalent concentration result was “inactive”. The entry for `COc1ccc2[nH]cc(CCNc3cc(-c4ccccc4CN(C)C)ncn3)c2c1` is “inactive”. The entry for `COCCNC(=O)CN(C(=O)CCC(=O)Nc1cc(C)on1)c1ccc(C)cc1C` is “inactive”. As to `COc1ccc(C(=O)N/N=C2/C(=O)c3c(C)cc(C)cc3CC2(C)C)cc1`, the max dye-equivalent concentration result is “inactive”.
